The nature of test [1]: A CellTox Green Cytotoxicity Assay to monitor cytotoxicity in HEK293 cells - 40 hour (AID 1224871). Further: nearly all actives have a fitted effect of over 45% in size. In a few lines:
(§1)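 Fluorescence intensity, read at 0, 8, 16, 24, 32 and 40 h of compound treatment, reflected dye binding to DNA of dead HEK293 cells; compounds (23 nL, DMSO) were added 5 h after plating cells with reagent.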

Test [2] can be described thus: qHTS RealTime-Glo MT Cell Viability Assay in HEK293 cells - 16 hour (AID 1224872). Further: top concentration of the series differs between compounds; nearly all actives have a fitted effect of over 50% in size. In a few lines: (§2)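 Tox21 10K qHTS, HEK293, 600 cells/well, RealTime-Glo reagent co-dispensed with cells; 5 h preincubation, compound by pintool, 37 C, luminescence at 0–40 h.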
Test [3] can be described thus: qHTS RealTime-Glo MT Cell Viability Assay in HepG2 cells - 8 hour (AID 1224873). Further: nearly all actives have a fitted effect of over 55% in size. The method in brief:
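Real-time viability: cells seeded at 600 per well together with NanoLuc and cell-permeant prosubstrate, compounds added after 5 h incubation. Luminescence tracked at 0, 8, 16, 24, 32 and 40 h of exposure.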
A general note: qHTS replaces the single test concentration by a dilution series.

Test [4] in a line: qHTS RealTime-Glo MT Cell Viability Assay in HEK293 cells - 40 hour (AID 1224874). Further: nearly all actives have a fitted effect of over 50% in size. Particulars: RealTime-Glo luminescence; max response: hits give low values. In a few lines: (§3)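 Viable HEK293 cells reduce a cell-permeant prosubstrate; the product diffuses out and is consumed by NanoLuc in the medium to give light. Compounds went in after a 5 h incubation and plates were read over the treatment course.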

Test [5] in a line: A CellTox Green Cytotoxicity Assay to monitor cytotoxicity in HEK293 cells - 24 hour (AID 1224875). Further: series mostly up to about 77 µM; nearly all actives have a fitted effect of over 45% in size. In a few lines:
as §1

Test [6] can be described thus: A CellTox Green Cytotoxicity Assay to monitor cytotoxicity in HepG2 cells - 16 hour (AID 1224876). Further: nearly all actives have a fitted effect of over 45% in size. The method in brief:
(§4)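 Using 1536-well format, dye-containing HepG2 suspension was seeded, allowed 5 h at 37 C/5% CO2, dosed by pintool with compounds, positive and negative controls, and imaged for fluorescence across 40 h.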

A short description of test [7]: qHTS RealTime-Glo MT Cell Viability Assay in HepG2 cells - 32 hour (AID 1224877). Further: nearly all actives have a fitted effect of over 55% in size. In a few lines: (§5)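 Cells + NanoLuc/prosubstrate dispensed (600 cells/well) → 5 h at 37 C/5% CO2 → compounds in DMSO transferred → 40 h incubation at 37 C, luminescence read at 0, 8, 16, 24, 32, 40 h.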
The nature of test [8]: A CellTox Green Cytotoxicity Assay to monitor cytotoxicity in HepG2 cells - 24 hour (AID 1224878). Further: nearly all actives have a fitted effect of over 45% in size. The method in brief: as §4
Test [9] in a line: A CellTox Green Cytotoxicity Assay to monitor cytotoxicity in HepG2 cells - 40 hour (AID 1224879). Further: nearly all actives have a fitted effect of over 40% in size. In a few lines: as §4
Test [10] is described as follows: qHTS RealTime-Glo MT Cell Viability Assay in HEK293 cells - 0 hour (AID 1224880). Further: nearly all actives have a fitted effect of over 45% in size. Further: potency means the concentration at half of the fitted maximal effect. The method in brief:
as §3

Test [11] in a line: A CellTox Green Cytotoxicity Assay to monitor cytotoxicity in HEK293 cells - 32 hour (AID 1224881). Further: nearly all actives have a fitted effect of over 40% in size. In a few lines:
as §1

The nature of test [12]: A CellTox Green Cytotoxicity Assay to monitor cytotoxicity in HepG2 cells - 0 hour (AID 1224882). Further: nearly all actives have a fitted effect of over 35% in size. In a few lines:
as §4

Test [13] in a line: A CellTox Green Cytotoxicity Assay to monitor cytotoxicity in HepG2 cells - 32 hour (AID 1224883). Further: nearly all actives have a fitted effect of over 50% in size. In a few lines:
as §4

Test [14] is described as follows: A CellTox Green Cytotoxicity Assay to monitor cytotoxicity in HEK293 cells - 8 hour (AID 1224884). Further: nearly all actives have a fitted effect of over 35% in size. In a few lines: as §1
Test [15] is described as follows: qHTS RealTime-Glo MT Cell Viability Assay in HepG2 cells - 16 hour (AID 1224885). Further: nearly all actives have a fitted effect of over 50% in size. The method in brief:
as §5

Test [16] is described as follows: qHTS RealTime-Glo MT Cell Viability Assay in HEK293 cells - 24 hour (AID 1224886). The method in brief: as §2
Test [17] is described as follows: qHTS RealTime-Glo MT Cell Viability Assay in HEK293 cells - 8 hour (AID 1224887). The method in brief:
as §3

Test [18] in a line: A CellTox Green Cytotoxicity Assay to monitor cytotoxicity in HEK293 cells - 16 hour (AID 1224888). Further: nearly all actives have a fitted effect of over 35% in size. The method in brief: as §1
A short description of test [19]: qHTS RealTime-Glo MT Cell Viability Assay in HepG2 cells - 0 hour (AID 1224889). Further: nearly all actives have a fitted effect of over 50% in size. Further: potency means the concentration at half of the fitted maximal effect. In a few lines:
as §5

Test [20] can be described thus: A CellTox Green Cytotoxicity Assay to monitor cytotoxicity in HepG2 cells - 8 hour (AID 1224890). Further: nearly all actives have a fitted effect of over 45% in size. In a few lines:
as §4

A number with no mark means an inactive call. Inconclusive results are not listed. Active and inactive are the calls of the source. The call rests on the fitted dose curve; in most records, active means well fitted curve in the direction sought with a large enough effect in the repeat runs; inconclusive means weak or mixed curves; inactive means no such curve, though single readings can be large; an effect the other way counts as inactive or inconclusive.
On the % scale 0 is the no-effect control and ±100 the full control effect.

For the compound `CC(C)(O)C(=O)O`, the Potency entry in test [1], in [2], in test [5], in test [6], in test [7] and in [8] was “inactive” in each case. Moreover, the Potency entry in test [9], in test [10], in test [11], in test [12], in test [13] and in [14] was “inactive” throughout. For the same compound, the Potency entry in test [16], in test [17], in [18], in [19] and in [20] was “inactive” throughout. In addition, the call in test [3] and in [15] was inactive. Also, in test [4], the max response was 6.64%.

Consider `O=C(O)CCc1nc2ccccc2[nH]1`, for which the Potency entry in test [1], in test [2], in test [5], in [6], in test [7] and in test [8] was “inactive” in each case. Moreover, the Potency result in [9], in test [10], in test [11], in test [12], in test [13] and in [14] was “inactive” each time. Also, the Potency entry in [16], in test [17], in test [18], in test [19] and in [20] was “inactive” throughout. For the same compound, the result in test [3] and in test [15] was inactive. Also, in [4], the max response is 11%.

Consider `CC(C(=O)O)c1ccc(/C=C2\CCCCC2=O)cc1` (stereo not given), for which the Potency entry in [1], in test [2], in [5], in [6], in [7] and in [8] was “inactive” each time. In addition, the Potency entry in test [9], in test [10], in test [11], in test [12], in test [13] and in [14] was “inactive” throughout. Moreover, the Potency result in test [16], in [17], in [18], in test [19] and in [20] was “inactive” in each case. Further, the call in [3] and in test [15] was inactive. In addition, the max response in [4] was 21%.

For the compound `CCN(CC)CC(=O)OCC(=O)[C@@]1(O)CC[C@H]2[C@@H]3CCC4=CC(=O)CC[C@]4(C)[C@H]3[C@@H](O)C[C@@]21C`, the Potency result in test [1], in [2], in [5], in test [6], in [7] and in [8] was “inactive” in each case. For the same compound, the Potency result in test [9], in test [11], in test [12], in [13], in test [14] and in [16] was “inactive” in each case. Moreover, the Potency result in [17], in test [18] and in test [20] was “inactive” throughout. For the same compound, the call in test [3] and in [15] was inactive. Also, the max response in test [4] was -1.53%. Also, the figures for the Potency in test [10] and in test [19] were 1.9 µM (active) and 1.07 µM (active), respectively.

As for `OCCc1ccncc1`, the Potency result in [1], in [2], in test [5], in test [6], in test [7] and in test [8] was “inactive” throughout. Besides, the Potency result in [9], in test [10], in test [11], in test [12], in test [13] and in test [14] was “inactive” each time. Moreover, the Potency entry in [16], in test [17], in [18], in test [19] and in test [20] was “inactive” each time. Moreover, the compound was called inactive in test [3] and in test [15]. Further, in test [4], the max response is -8.09%.

Take `CCOC(OCC)OCC`: the Potency result in test [1], in test [2], in test [5], in [6], in [7] and in [8] was “inactive” in each case. Moreover, the Potency entry in test [9], in [10], in test [11], in test [12], in test [13] and in [14] was “inactive” throughout. Moreover, the Potency result in test [16], in test [17], in test [18], in test [19] and in [20] was “inactive” throughout. Moreover, the result in test [3] and in [15] was inactive. Besides, the max response in test [4] was -1.36%.

The record behind these values is PubChem BioAssay (Tox21).
